According to paper PMC5540273 (PLoS ONE, 2017):
Like-named read-outs stand apart in the source and are kept apart here.

Assays:
PIK3C2G = conditions: concentration: 1 μM, replicates: in singlicate; n = 1
PIK3CA = conditions: concentration: 1 μM, replicates: in singlicate; n = 1
PIK3CB = conditions: concentration: 1 μM, replicates: in singlicate; n = 1
PIK3CD = conditions: concentration: 1 μM, replicates: in singlicate; n = 1
PIK3CG = conditions: concentration: 1 μM, replicates: in singlicate; n = 1
PIK4CB = system: T1, PIK4CB; conditions: concentration: 1 μM, replicates: in singlicate; n = 1
T1 construct: gene PI4KB

PIKFYVE = conditions: concentration: 1 μM, replicates: in singlicate; n = 1
PIM1 = conditions: concentration: 1 μM, replicates: in singlicate; n = 1
PIM2 = conditions: concentration: 1 μM, replicates: in singlicate; n = 1
PIM3 = conditions: concentration: 1 μM, replicates: in singlicate; n = 1
PIP5K1A = conditions: concentration: 1 μM, replicates: in singlicate; n = 1
PIP5K1C = conditions: concentration: 1 μM, replicates: in singlicate; n = 1
PIP5K2B = conditions: concentration: 1 μM, replicates: in singlicate; n = 1
PIP5K2C = system: T2, PIP5K2C; conditions: concentration: 1 μM, replicates: in singlicate; n = 1
T2 construct: gene PIP4K2C

PKAC-alpha = system: T3, PKAC-alpha; conditions: n = 1
T3 construct: gene PRKACA

PKAC-beta = system: T4, PKAC-beta; conditions: n = 1
T4 construct: gene PRKACB

PKMYT1 = conditions: concentration: 1 μM, replicates: in singlicate; n = 1
PKN1 = conditions: n = 1
PKN2 = conditions: concentration: 1 μM, replicates: in singlicate; n = 1
PLK1 = conditions: concentration: 1 μM, replicates: in singlicate; n = 1
[1] = concentration: 1 μM, replicates: in singlicate
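Further: KINOMEscan kinase panel screen.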

COC(=O)Nc1nc2cc(Oc3ccc(NC(=O)Nc4cc(C(F)(F)F)ccc4F)cn3)ccc2[nH]1.Cl.Cl [GW681170]
%Inh (PIK3C2G): 0% | %Inh (PIK3CA): 0% | %Inh (PIK3CB): 5% | %Inh (PIK3CD): 0% | %Inh (PIK3CG): 0% | %Inh (PIK4CB): 0% | %Inh (PIKFYVE): 0% | %Inh (PIM1): 9% | %Inh (PIM2): 0% | %Inh (PIM3): 0% | %Inh (PIP5K1A): 9% | %Inh (PIP5K1C): 61% | %Inh (PIP5K2B): 12% | %Inh (PIP5K2C): 19% | %Inh (PKAC-alpha; [1]): 0% | %Inh (PKAC-beta; [1]): 0% | %Inh (PKMYT1): 5% | %Inh (PKN1; [1]): 15% | %Inh (PKN2): 15% | %Inh (PLK1): 0%

Nc1ncc(-c2cccnc2)c2scc(-c3ccc4c(c3)CCN4C(=O)Cc3ccccc3)c12 [GSK683281]
%Inh (PIK3C2G): 0% | %Inh (PIK3CA): 0% | %Inh (PIK3CB): 0% | %Inh (PIK3CD): 0% | %Inh (PIK3CG): 0% | %Inh (PIK4CB): 0% | %Inh (PIKFYVE): 0% | %Inh (PIM1): 0% | %Inh (PIM2): 0% | %Inh (PIM3): 0% | %Inh (PIP5K1A): 0% | %Inh (PIP5K1C): 17% | %Inh (PIP5K2B): 19% | %Inh (PIP5K2C): 0% | %Inh (PKAC-alpha; [1]): 31% | %Inh (PKAC-beta; [1]): 13% | %Inh (PKMYT1): 13% | %Inh (PKN1; [1]): 30% | %Inh (PKN2): 18% | %Inh (PLK1): 5%

COc1cccc(C(=O)Nc2cccc(Oc3ccc4nc(NC(=O)C5CC5)cn4n3)c2)c1
%Inh (PIK3C2G): 1% | %Inh (PIK3CA): 0% | %Inh (PIK3CB): 0% | %Inh (PIK3CD): 0% | %Inh (PIK3CG): 0% | %Inh (PIK4CB): 0% | %Inh (PIKFYVE): 0% | %Inh (PIM1): 9% | %Inh (PIM2): 11% | %Inh (PIM3): 17% | %Inh (PIP5K1A): 0% | %Inh (PIP5K1C): 10% | %Inh (PIP5K2B): 0% | %Inh (PIP5K2C): 28% | %Inh (PKAC-alpha; [1]): 6% | %Inh (PKAC-beta; [1]): 47% | %Inh (PKMYT1): 0% | %Inh (PKN1; [1]): 0% | %Inh (PKN2): 4% | %Inh (PLK1): 0%

COc1ccc(-c2coc3ccc(-c4nnc(SCc5ccc(OC)c(C(F)(F)F)c5)o4)cc23)cc1
%Inh (PIK3C2G): 13% | %Inh (PIK3CA): 0% | %Inh (PIK3CB): 27% | %Inh (PIK3CD): 11% | %Inh (PIK3CG): 0% | %Inh (PIK4CB): 0% | %Inh (PIKFYVE): 0% | %Inh (PIM1): 0% | %Inh (PIM2): 18% | %Inh (PIM3): 4% | %Inh (PIP5K1A): 0% | %Inh (PIP5K1C): 0% | %Inh (PIP5K2B): 4% | %Inh (PIP5K2C): 0% | %Inh (PKAC-alpha; [1]): 15% | %Inh (PKAC-beta; [1]): 3% | %Inh (PKMYT1): 17% | %Inh (PKN1; [1]): 24% | %Inh (PKN2): 3% | %Inh (PLK1): 0%

Cn1cc(-c2ccc3c(c2)CCN3C(=O)Cc2cccc(F)c2)c2c(N)ncnc21 [GSK2603358]
%Inh (PIK3C2G): 0% | %Inh (PIK3CA): 3% | %Inh (PIK3CB): 0% | %Inh (PIK3CD): 28% | %Inh (PIK3CG): 30% | %Inh (PIK4CB): 0% | %Inh (PIKFYVE): 11% | %Inh (PIM1): 0% | %Inh (PIM2): 0% | %Inh (PIM3): 0% | %Inh (PIP5K1A): 0% | %Inh (PIP5K1C): 56% | %Inh (PIP5K2B): 0% | %Inh (PIP5K2C): 38% | %Inh (PKAC-alpha; [1]): 0% | %Inh (PKAC-beta; [1]): 0% | %Inh (PKMYT1): 0% | %Inh (PKN1; [1]): 0% | %Inh (PKN2): 0% | %Inh (PLK1): 0%

CC(=O)Nc1nc2cnc(Nc3cc(NC(=O)c4cccc(C5(C#N)CC5)c4Cl)ccc3C)nc2s1
%Inh (PIK3C2G): 27% | %Inh (PIK3CA): 0% | %Inh (PIK3CB): 12% | %Inh (PIK3CD): 14% | %Inh (PIK3CG): 0% | %Inh (PIK4CB): 0% | %Inh (PIKFYVE): 0% | %Inh (PIM1): 2% | %Inh (PIM2): 4% | %Inh (PIM3): 0% | %Inh (PIP5K1A): 8% | %Inh (PIP5K1C): 4% | %Inh (PIP5K2B): 46% | %Inh (PIP5K2C): 0% | %Inh (PKAC-alpha; [1]): 0% | %Inh (PKAC-beta; [1]): 0% | %Inh (PKMYT1): 0% | %Inh (PKN1; [1]): 0% | %Inh (PKN2): 0% | %Inh (PLK1): 0%

Fc1ccc(-c2ncn(C3CCNCC3)c2-c2ccnc(Oc3ccc(-c4ccccc4)cc3)n2)cc1 [SB-245391]
%Inh (PIK3C2G): 39% | %Inh (PIK3CA): 40% | %Inh (PIK3CB): 40% | %Inh (PIK3CD): 73% | %Inh (PIK3CG): 39% | %Inh (PIK4CB): 31% | %Inh (PIKFYVE): 15% | %Inh (PIM1): 23% | %Inh (PIM2): 4% | %Inh (PIM3): 16% | %Inh (PIP5K1A): 14% | %Inh (PIP5K1C): 24% | %Inh (PIP5K2B): 0% | %Inh (PIP5K2C): 20% | %Inh (PKAC-alpha; [1]): 35% | %Inh (PKAC-beta; [1]): 31% | %Inh (PKMYT1): 9% | %Inh (PKN1; [1]): 0% | %Inh (PKN2): 18% | %Inh (PLK1): 35%

CCn1c(-c2nonc2N)nc2c(C#CC(C)(C)O)ncc(OCCCCN)c21.O=C(O)C(F)(F)F.O=C(O)C(F)(F)F [GSK507274]
%Inh (PIK3C2G): 11% | %Inh (PIK3CA): 0% | %Inh (PIK3CB): 0% | %Inh (PIK3CD): 0% | %Inh (PIK3CG): 0% | %Inh (PIK4CB): 0% | %Inh (PIKFYVE): 88% | %Inh (PIM1): 69% | %Inh (PIM2): 85% | %Inh (PIM3): 78% | %Inh (PIP5K1A): 26% | %Inh (PIP5K1C): 0% | %Inh (PIP5K2B): 6% | %Inh (PIP5K2C): 0% | %Inh (PKAC-alpha; 1 µM): 92.5% | %Inh (PKAC-beta; 1 µM): 95.6% | %Inh (PKMYT1): 0% | %Inh (PKN1; 1 µM): 5% | %Inh (PKN2): 0% | %Inh (PLK1): 5%

Cc1ccc(C)c(NC(=O)NC2CCN(c3ccnc(Nc4ccc(F)cc4)n3)C2)c1 (centres unmarked) [GSK1379720]
%Inh (PIK3C2G): 0% | %Inh (PIK3CA): 0% | %Inh (PIK3CB): 0% | %Inh (PIK3CD): 8% | %Inh (PIK3CG): 0% | %Inh (PIK4CB): 0% | %Inh (PIKFYVE): 0% | %Inh (PIM1): 15% | %Inh (PIM2): 0% | %Inh (PIM3): 0% | %Inh (PIP5K1A): 0% | %Inh (PIP5K1C): 65% | %Inh (PIP5K2B): 38% | %Inh (PIP5K2C): 47% | %Inh (PKAC-alpha; [1]): 0% | %Inh (PKAC-beta; [1]): 0% | %Inh (PKMYT1): 5% | %Inh (PKN1; [1]): 0% | %Inh (PKN2): 0% | %Inh (PLK1): 0%

Cl.c1ccc(-c2ccc3c(Nc4ccc5[nH]ccc5c4)ccnc3c2)nc1 [GW440138]
%Inh (PIK3C2G): 0% | %Inh (PIK3CA): 0% | %Inh (PIK3CB): 37% | %Inh (PIK3CD): 2% | %Inh (PIK3CG): 0% | %Inh (PIK4CB): 0% | %Inh (PIKFYVE): 16% | %Inh (PIM1): 0% | %Inh (PIM2): 0% | %Inh (PIM3): 0% | %Inh (PIP5K1A): 50% | %Inh (PIP5K1C): 66% | %Inh (PIP5K2B): 8% | %Inh (PIP5K2C): 65% | %Inh (PKAC-alpha; [1]): 0% | %Inh (PKAC-beta; [1]): 0% | %Inh (PKMYT1): 0% | %Inh (PKN1; [1]): 0% | %Inh (PKN2): 0% | %Inh (PLK1): 0%
